Experimental data reported in PubChem BioAssay (Tox21).
Records with an inconclusive call do not appear. A call without a number means that no potency is given here. Activity calls are given as the source filed them. Calls follow the shape of the dose curve; as a rule, active = well fitted inhibition curve with a large enough effect in the repeat runs; inconclusive = weak or mixed curves; inactive = no such curve, though single readings can be large or run the other way.

Biological target: Estrogen receptor (Homo sapiens) (UniProt P03372)
Sequence (P03372 whole entry, looked up): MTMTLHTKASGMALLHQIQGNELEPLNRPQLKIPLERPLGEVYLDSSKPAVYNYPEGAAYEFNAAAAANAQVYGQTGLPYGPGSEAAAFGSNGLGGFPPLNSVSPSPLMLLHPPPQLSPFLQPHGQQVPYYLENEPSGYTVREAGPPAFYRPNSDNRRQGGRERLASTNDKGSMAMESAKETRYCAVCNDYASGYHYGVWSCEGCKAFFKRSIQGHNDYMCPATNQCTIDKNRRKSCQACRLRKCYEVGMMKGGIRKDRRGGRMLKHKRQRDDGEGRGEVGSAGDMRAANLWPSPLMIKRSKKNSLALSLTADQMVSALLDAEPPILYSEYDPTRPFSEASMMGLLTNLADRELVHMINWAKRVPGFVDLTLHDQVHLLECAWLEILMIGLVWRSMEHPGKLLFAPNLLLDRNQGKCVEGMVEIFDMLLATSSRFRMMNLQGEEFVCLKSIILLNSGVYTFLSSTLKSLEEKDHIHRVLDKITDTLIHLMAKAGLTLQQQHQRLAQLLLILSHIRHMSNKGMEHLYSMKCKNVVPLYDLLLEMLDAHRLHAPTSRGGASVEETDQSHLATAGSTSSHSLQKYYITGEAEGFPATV
Assay: qHTS assay to identify small molecule antagonists of the estrogen receptor alpha (ER-alpha) signaling pathway using the BG1 cell line in the presence of 0.1 nM 17-beta-estradiol (AID 1259244); also: nearly all actives have a fitted effect of over 50% in size
Conditions: VM7Luc4E2 (BG1) ERE-luciferase, antagonist mode, 0.1 nM E2, 22 h; series mostly up to 42.5 µM
Excerpt: National Center for Advancing Translational Sciences [NCATS]
NIH Chemical Genomics Center [NCGC]
U.S. Environmental Protection Agency [EPA]
National Institutes of Environmental Health Sciences [NIEHS]
National Toxicology Program [NTP]
U.S. Food and Drug Administration [FDA]
Estrogen receptor (ER), a member of the nuclear hormone receptor plays an important role in development, metabolic homeostasis and reproduction. Two subtypes of ER, ER-alpha and ER-beta, have similar expression patterns with some uniqueness in both types. Endocrine disrupting chemicals (EDCs) and their interactions with steroid hormone receptors like ER causes disruption of normal endocrine function. Therefore, it is important to understand the effect of environmental chemicals in ER signaling pathway. For identifying ER antagonists, VM7Luc4E2 cell line was used to screen against Tox21 compound libraries.
VM7Luc4E2 cell line (provided by Denison MS, University of California) endogenously express full-length ER-alpha and is stably transfected with a plasmid containing four estrogen responsive elements (ERE) upstream of a luciferase reporter gene. The current screening for identification of ER-alpha inhibitors against Tox21 compound libraries used lower concentration (0.1 nM) of 17beta-Estradiol as a stimulator.
Tox21 Assay Protocol Summary:
VM7Luc4E2 cells were cultured in phenol red free assay medium containing 10% charcoal stripped FBS for 5 days prior to the assay. The cells were dispensed at 4,000 cells/well in 4 uL of assay medium into white wall/solid-bottom 1536-well plates (Corning Life Sciences, Corning, NY) using a Multidrop Combi (ThermoFisher Scientific, Waltham, MA) dispenser. After the assay plates were incubated at 37C and 5% CO2 for 24 hr, 23 nL of compounds dissolved in DMSO, positive controls or DMSO only was transferred to the assay plates by a Pintool station (Kalypsys, San Diego, CA). The transfer of compounds was followed by the addition of 1 uL of 0.1 nM (final concentration) agonist (17beta-Estradiol)/assay medium using a Flying Reagent Dispenser (FRD, Aurora Discovery, San Diego, CA). The plates were incubated at 37C and 5% CO2 for 22 hr. For luciferase reporter gene assay, 4 uL of ONE-Glo reagent (Promega Corporation, Madison, WI) was added to each well using the FRD and after 30 min incubation at room temperature luminescence intensity was measured using ViewLux plate reader (PerkinElmer, Shelton, CT).
Potency is read from the fitted curve at half-maximal effect.

Question: How did the Potency turn out when CN1C[C@H]2c3ccccc3Oc3ccc(Cl)cc3[C@@H]2C1 was run?
Answer: inactive

Question: For CNCCCCOc1ccccc1Cc1ccccc1, which Potency is on record?
Answer: inactive

Question: Which Potency does the source give for O=C1c2ccccc2S(=O)(=O)N1CCCCN1CCN(c2ncccn2)CC1 here?
Answer: inactive

Question: Which Potency does the source give for CCCCCC[C@@H](O)C/C=C\CCCCCCCC(=O)OC here?
Answer: inactive

Question: With C[Si](C)(CCCN)O[Si](C)(C)CCCN as the compound, how does the Potency read?
Answer: inactive

Question: How did the Potency turn out when O=C(O)C1(C(=O)Nc2ccc(Cl)cc2Cl)CC1 was run?
Answer: inactive

Question: With CNC(=O)CN(CCN(CCN(CC(=O)[O-])CC(=O)NC)CC(=O)[O-])CC(=O)[O-].O.[Gd+3] as the compound, how does the Potency read?
Answer: inactive

Question: How did the Potency turn out when CC[N+](C)(CC)CCOC(=O)C(O)(c1ccccc1)C1CCCCC1 (stereo not given) was run?
Answer: inactive

Question: Which Potency does the source give for CC1=CC=C(C(C)C)CC1 here?
Answer: inactive

Question: NC(=O)C(c1ccccc1)(c1ccccc1)[C@@H]1CCN(CCc2ccc3c(c2)CCO3)C1 was tested. Which Potency did it give?
Answer: inactive

Question: With CCOC(=O)C(=O)CCc1ccccc1 as the compound, how does the Potency read?
Answer: inactive

Question: Which Potency does the source give for c1cc(CCCc2ccncc2)ccn1 here?
Answer: inactive

Question: How did the Potency turn out when c1ccc(-c2ccccn2)nc1 was run?
Answer: inactive

Question: For CCOCC(O)COc1ccc(NC(=O)CC[S+](C)C)cc1 (stereo not given), which Potency is on record?
Answer: inactive

Question: Which Potency does the source give for CCOc1ccc(N)c([N+](=O)[O-])c1 here?
Answer: inactive

Question: Nc1ccc([N+](=O)[O-])c(C(F)(F)F)c1 was tested. Which Potency did it give?
Answer: inactive

Question: C[N+]1(CC2COC(c3ccccc3)(C3CCCCC3)O2)CCCCC1 (stereo not given) was tested. Which Potency did it give?
Answer: inactive

Question: COc1ccc(C(=O)N2CCN(CC(=O)N3CCOCC3)CC2)cc1 was tested. Which Potency did it give?
Answer: inactive

Question: C/C=C(/C(=C/C)c1ccc(OC(C)=O)cc1)c1ccc(OC(C)=O)cc1 was tested. Which Potency did it give?
Answer: inactive

Question: For c1ccc(C(O[C@H]2CCCN(CCc3ccc4c(c3)OCO4)C2)c2ccccc2)cc1, which Potency is on record?
Answer: inactive

Question: Which Potency does the source give for CCCCCCCCCCCC(=O)OC[C@@H](O)[C@H]1OC[C@H](OCCO)[C@H]1OCCO here?
Answer: inactive

Question: For c1ccc(CNCCNCc2ccccc2)cc1, which Potency is on record?
Answer: inactive

Question: For NCC(=O)O, which Potency is on record?
Answer: inactive

Question: For OC[C@H]1O[C@@H](OCCc2ccc(O)cc2)[C@H](O)[C@@H](O)[C@@H]1O, which Potency is on record?
Answer: inactive

Question: With CCCCCCCCCCCc1ccccc1 as the compound, how does the Potency read?
Answer: inactive

Question: CCOC(=O)NCCOc1ccc(Oc2ccccc2)cc1 was tested. Which Potency did it give?
Answer: 43.3 µM (active)

Question: For COc1ccnc(CS(=O)c2nc3ccc(OC(F)F)cc3[nH]2)c1OC (stereo not given), which Potency is on record?
Answer: inactive

Question: How did the Potency turn out when CC(C)(C)Cl was run?
Answer: inactive

Question: With OCCNCc1ccccc1 as the compound, how does the Potency read?
Answer: inactive

Question: How did the Potency turn out when COc1cc2nc(N(C)CCCNC(=O)C3CCCO3)nc(N)c2cc1OC (stereo not given) was run?
Answer: 23.7 µM (active)

Question: Which Potency does the source give for C[C@H](CCC(=O)O)[C@H]1CC[C@H]2[C@@H]3CC[C@@H]4C[C@H](O)CC[C@]4(C)[C@H]3C[C@H](O)[C@]12C here?
Answer: inactive

Question: How did the Potency turn out when O=CC1CC=CCC1 (stereo not given) was run?
Answer: inactive

Question: How did the Potency turn out when C#CCN(C)CCCOc1ccc(Cl)cc1Cl was run?
Answer: inactive

Question: With COc1cccc(N(C)C(=S)Oc2ccc3c(c2)CCCC3)n1 as the compound, how does the Potency read?
Answer: inactive

Question: With O=C(O)c1ccco1 as the compound, how does the Potency read?
Answer: inactive

Question: Which Potency does the source give for COCC(C)OC(C)=O (stereo not given) here?
Answer: inactive

Question: With CC(CSC(=O)c1ccccc1)C(=O)N1C[C@@H](Sc2ccccc2)C[C@H]1C(=O)O (stereo not given in full) as the compound, how does the Potency read?
Answer: inactive

Question: With NCC(=O)CCC(=O)O as the compound, how does the Potency read?
Answer: inactive

Question: How did the Potency turn out when COC(C)OC was run?
Answer: inactive

Question: How did the Potency turn out when O=P(O)(OCc1ccccc1)OCc1ccccc1 was run?
Answer: inactive
